Results: PubChem BioAssay
Active and inactive are the calls of the source.

Columns and labels:
[1] = system: PRMT1 (protein arginine N-methyltransferase 1); experiment: PRMT1 binders on small-molecule microarrays, primary screen, biochemical, small-molecule microarray, 635 nm fluorescence (AID 1088); details: small-molecule microarray binding, higher = more signal;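 also: binding of Prmt1 protein to compounds spotted on small-molecule microarray slides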
[2] = yeast growth modulation, basal conditions, primary screen, YJM789 clinical isolate, OD600, 24 h (AID 1089);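 also: growth of clinical yeast isolate S. cerevisiae YJM 789 seeded 1000 cells per well; test concentration not given here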; details: S. cerevisiae YJM789 growth, higher = more signal, called active from +8 up or from −8 down
[3] = fission yeast growth modulation, primary screen, strain 972, OD600, 24 h, no modulator (AID 1090);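 also: basal condition with compound alone and no growth modifier present; test concentration not given here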; details: S. pombe 972 growth, higher = more signal, called active from +8 up or from −8 down
[4] = S. cerevisiae growth modulation with rapamycin, primary screen, strain BY4716, OD600, 96 h (AID 1091); details: higher = more signal, called active from +8 up or from −8 down; also: test concentration not given here
[5] = molecular target: Torsin-1A-interacting protein 2 (Homo sapiens) (UniProt Q8NFQ8); experiment: LULL1 binders on small-molecule microarray, primary screen, cell lysate, human LULL1 lysate, 635/667 nm fluorescence (AID 1092); details: hLULL1 lysate binding, 635 nm fluorescence, higher = more signal;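 also: probe is lysate of COS7 cells overexpressing human LULL1; score merges per-feature 667 nm fluorescence with signal-to-noise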
Chain of Torsin-1A-interacting protein 2 (Homo sapiens) (Q8NFQ8 whole entry, looked up): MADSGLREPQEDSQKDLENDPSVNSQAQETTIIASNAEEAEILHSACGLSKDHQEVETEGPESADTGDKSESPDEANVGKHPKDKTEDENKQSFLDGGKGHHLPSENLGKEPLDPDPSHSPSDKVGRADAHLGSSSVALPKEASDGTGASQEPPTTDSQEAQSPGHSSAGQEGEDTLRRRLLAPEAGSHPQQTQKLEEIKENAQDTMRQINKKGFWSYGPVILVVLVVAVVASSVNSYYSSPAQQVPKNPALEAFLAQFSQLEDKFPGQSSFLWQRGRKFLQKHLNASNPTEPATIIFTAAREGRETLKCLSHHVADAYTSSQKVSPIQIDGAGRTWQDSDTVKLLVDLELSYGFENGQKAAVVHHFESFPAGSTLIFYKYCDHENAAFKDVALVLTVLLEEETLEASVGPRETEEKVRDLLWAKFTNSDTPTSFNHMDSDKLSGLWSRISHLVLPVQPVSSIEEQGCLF

[6] = E. coli growth modulation, two-sided OD650, primary screen, E. coli filamentation project, strain DRC41, 24 h (AID 1093); details: OD650, 24 h, higher = more signal, called active from +8 up or from −8 down;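 also: MC1000 strain lacking acrAB efflux and sulA so SOS filamentation is blocked; test concentration not given here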
[7] = small-molecule microarray binders of probe aLefty2, primary screen, biochemical, biotinylated probe, 635/667 nm fluorescence (AID 1094); details: higher = more signal;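 also: score merges spot fluorescence near 667 nm with spot signal-to-noise ratio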
[8] = system: Noggin (protein binding on small-molecule microarray); experiment: Noggin binders on small-molecule microarray, primary screen, biochemical, 635/667 nm fluorescence (AID 1095); details: 635 nm fluorescence, higher = more signal;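 also: score merges 667 nm feature fluorescence with signal to noise over triplicate slides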
[9] = molecular target: Neurogenic locus notch homolog protein 3 (Homo sapiens) (UniProt Q9UM47); experiment: NOTCH3 binders on small-molecule microarray, primary screen, biochemical, 635/667 nm fluorescence (AID 1096); details: NOTCH3 binding, 635 nm fluorescence, higher = more signal
Chain of Neurogenic locus notch homolog protein 3 (Homo sapiens) (Q9UM47 whole entry, looked up): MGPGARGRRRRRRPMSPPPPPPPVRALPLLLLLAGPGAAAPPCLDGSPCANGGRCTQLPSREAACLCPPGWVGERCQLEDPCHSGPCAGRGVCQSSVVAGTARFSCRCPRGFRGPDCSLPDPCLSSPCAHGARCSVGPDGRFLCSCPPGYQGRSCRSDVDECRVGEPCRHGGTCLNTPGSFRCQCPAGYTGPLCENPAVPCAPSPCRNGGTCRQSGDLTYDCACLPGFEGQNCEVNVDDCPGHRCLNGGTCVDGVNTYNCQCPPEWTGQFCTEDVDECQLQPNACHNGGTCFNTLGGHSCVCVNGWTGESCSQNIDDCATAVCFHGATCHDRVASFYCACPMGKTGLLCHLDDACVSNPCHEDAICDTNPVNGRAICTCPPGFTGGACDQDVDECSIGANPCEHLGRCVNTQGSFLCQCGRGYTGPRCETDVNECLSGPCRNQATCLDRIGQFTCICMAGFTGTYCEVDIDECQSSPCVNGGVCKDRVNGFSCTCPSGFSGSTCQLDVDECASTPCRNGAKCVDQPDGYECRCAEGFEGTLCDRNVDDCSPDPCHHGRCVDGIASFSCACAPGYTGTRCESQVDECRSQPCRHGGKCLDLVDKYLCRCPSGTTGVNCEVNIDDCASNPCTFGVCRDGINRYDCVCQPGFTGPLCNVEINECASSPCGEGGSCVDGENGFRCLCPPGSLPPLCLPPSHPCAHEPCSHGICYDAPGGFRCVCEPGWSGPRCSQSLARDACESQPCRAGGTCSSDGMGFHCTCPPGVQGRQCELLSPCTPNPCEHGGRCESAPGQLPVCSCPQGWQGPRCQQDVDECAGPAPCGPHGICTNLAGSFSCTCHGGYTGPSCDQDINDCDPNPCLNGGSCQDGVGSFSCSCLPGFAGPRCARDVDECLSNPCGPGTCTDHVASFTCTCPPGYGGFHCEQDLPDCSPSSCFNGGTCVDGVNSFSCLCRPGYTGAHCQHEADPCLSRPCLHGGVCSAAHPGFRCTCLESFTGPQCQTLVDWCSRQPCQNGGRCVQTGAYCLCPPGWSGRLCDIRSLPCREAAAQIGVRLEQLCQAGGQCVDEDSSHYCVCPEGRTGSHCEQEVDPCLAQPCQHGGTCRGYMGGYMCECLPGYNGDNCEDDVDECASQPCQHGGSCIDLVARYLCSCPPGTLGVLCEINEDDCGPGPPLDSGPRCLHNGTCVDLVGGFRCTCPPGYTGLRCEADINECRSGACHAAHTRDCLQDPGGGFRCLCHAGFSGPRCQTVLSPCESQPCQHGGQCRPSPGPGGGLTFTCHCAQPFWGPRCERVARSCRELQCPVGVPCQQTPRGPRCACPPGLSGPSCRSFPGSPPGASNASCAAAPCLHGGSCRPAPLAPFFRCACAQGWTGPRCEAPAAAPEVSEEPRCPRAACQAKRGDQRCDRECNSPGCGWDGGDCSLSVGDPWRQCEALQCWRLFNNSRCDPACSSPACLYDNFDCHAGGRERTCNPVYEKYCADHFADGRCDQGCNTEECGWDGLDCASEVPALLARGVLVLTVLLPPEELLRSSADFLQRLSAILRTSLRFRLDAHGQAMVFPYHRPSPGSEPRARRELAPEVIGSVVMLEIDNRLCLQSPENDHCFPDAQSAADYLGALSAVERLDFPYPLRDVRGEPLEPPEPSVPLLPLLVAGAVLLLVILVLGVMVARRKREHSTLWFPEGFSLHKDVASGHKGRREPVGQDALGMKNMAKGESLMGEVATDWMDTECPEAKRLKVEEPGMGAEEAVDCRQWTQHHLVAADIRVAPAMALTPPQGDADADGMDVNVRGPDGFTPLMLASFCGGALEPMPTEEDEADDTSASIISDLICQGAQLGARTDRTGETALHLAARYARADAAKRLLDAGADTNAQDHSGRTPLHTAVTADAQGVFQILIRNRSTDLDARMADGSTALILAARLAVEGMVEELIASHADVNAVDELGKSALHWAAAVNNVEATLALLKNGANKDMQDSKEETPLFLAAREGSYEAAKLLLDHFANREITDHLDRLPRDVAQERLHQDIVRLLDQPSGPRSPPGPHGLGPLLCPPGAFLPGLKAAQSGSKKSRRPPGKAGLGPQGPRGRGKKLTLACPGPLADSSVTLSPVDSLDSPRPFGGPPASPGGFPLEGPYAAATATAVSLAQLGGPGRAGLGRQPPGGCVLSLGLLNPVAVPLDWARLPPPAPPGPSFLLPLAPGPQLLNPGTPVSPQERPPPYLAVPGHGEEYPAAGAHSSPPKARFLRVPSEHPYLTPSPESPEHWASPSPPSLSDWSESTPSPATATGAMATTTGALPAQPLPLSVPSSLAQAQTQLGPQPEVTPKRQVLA

[10] = small-molecule microarray binders of probe aEGFR, primary screen, biochemical, biotinylated probe, 635/667 nm fluorescence (AID 1097); details: higher = more signal;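 also: probe is a biotinylated anti-EGFR antibody binding compounds printed on slides; score combines fluorescence near 667 nm and signal to noise of each spot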
[11] = system: Plasmodium falciparum Sir2 (PF13_0152, Sir2A); experiment: pfSir2 binders on small-molecule microarrays, primary screen, biochemical, small-molecule microarray, 635 nm fluorescence (AID 1098); details: small-molecule microarray binding, fluorescence 635 nm; higher = more signal;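 also: score merges spot fluorescence intensity with its signal-to-noise ratio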
[12] = small-molecule microarray binders of probe aDKK1, primary screen, biochemical, biotinylated probe, 635/667 nm fluorescence (AID 1099); details: higher = more signal;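 also: score merges 667nm spot fluorescence with signal to noise across triplicate slides; reference of the scale not given here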
[13] = small-molecule microarray binders of probe aCHRDL2, primary screen, biochemical, biotinylated probe, 635/667 nm fluorescence (AID 1100); details: higher = more signal
[14] = splicing luciferase reporter signal modulators, primary screen, spliceosome inhibition project, cell-based, HEK293, splice +/- reporter (AID 1101); details: luminescence, 24 h, higher = more signal, called active from +8 up or from −8 down;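 also: HEK293 cells carrying a splicing-competent luciferase reporter gene; test concentration not given here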
[15] = molecular target: Fibroblast growth factor 10 (Homo sapiens) (UniProt O15520); experiment: FGF10 binders on small-molecule microarrays, primary screen, biochemical, small-molecule microarray, 635 nm fluorescence (AID 1102); details: FGF10 binding, fluorescence 635 nm, higher = more signal
Chain of Fibroblast growth factor 10 (Homo sapiens) (O15520 whole entry, looked up): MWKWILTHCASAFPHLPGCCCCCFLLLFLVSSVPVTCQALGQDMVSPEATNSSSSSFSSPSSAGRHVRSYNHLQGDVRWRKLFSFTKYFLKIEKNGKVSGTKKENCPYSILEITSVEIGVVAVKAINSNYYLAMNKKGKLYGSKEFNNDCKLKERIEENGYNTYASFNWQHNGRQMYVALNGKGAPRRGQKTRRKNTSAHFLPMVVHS

[16] = system: glycogen synthase kinase-3 (GSK3A per assay name; protocol says GSK3B); experiment: GSK3 binders on small-molecule microarrays, primary screen, biochemical, small-molecule microarray, 635 nm fluorescence, GSK3A (AID 1103); details: small-molecule microarray binding, fluorescence 635 nm; higher = more signal; also: the record names both GSK3A and GSK3B
[17] = molecular target: Epidermal growth factor receptor (Homo sapiens) (UniProt P00533); experiment: EGFR binders on small-molecule microarrays, primary screen, biochemical, small-molecule microarray, 635 nm fluorescence (AID 1104); details: EGFR binding, higher = more signal;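 also: score merges 667 nm emission intensity with spot signal to noise over triplicate slides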
Chain of Epidermal growth factor receptor (Homo sapiens) (P00533 whole entry, looked up): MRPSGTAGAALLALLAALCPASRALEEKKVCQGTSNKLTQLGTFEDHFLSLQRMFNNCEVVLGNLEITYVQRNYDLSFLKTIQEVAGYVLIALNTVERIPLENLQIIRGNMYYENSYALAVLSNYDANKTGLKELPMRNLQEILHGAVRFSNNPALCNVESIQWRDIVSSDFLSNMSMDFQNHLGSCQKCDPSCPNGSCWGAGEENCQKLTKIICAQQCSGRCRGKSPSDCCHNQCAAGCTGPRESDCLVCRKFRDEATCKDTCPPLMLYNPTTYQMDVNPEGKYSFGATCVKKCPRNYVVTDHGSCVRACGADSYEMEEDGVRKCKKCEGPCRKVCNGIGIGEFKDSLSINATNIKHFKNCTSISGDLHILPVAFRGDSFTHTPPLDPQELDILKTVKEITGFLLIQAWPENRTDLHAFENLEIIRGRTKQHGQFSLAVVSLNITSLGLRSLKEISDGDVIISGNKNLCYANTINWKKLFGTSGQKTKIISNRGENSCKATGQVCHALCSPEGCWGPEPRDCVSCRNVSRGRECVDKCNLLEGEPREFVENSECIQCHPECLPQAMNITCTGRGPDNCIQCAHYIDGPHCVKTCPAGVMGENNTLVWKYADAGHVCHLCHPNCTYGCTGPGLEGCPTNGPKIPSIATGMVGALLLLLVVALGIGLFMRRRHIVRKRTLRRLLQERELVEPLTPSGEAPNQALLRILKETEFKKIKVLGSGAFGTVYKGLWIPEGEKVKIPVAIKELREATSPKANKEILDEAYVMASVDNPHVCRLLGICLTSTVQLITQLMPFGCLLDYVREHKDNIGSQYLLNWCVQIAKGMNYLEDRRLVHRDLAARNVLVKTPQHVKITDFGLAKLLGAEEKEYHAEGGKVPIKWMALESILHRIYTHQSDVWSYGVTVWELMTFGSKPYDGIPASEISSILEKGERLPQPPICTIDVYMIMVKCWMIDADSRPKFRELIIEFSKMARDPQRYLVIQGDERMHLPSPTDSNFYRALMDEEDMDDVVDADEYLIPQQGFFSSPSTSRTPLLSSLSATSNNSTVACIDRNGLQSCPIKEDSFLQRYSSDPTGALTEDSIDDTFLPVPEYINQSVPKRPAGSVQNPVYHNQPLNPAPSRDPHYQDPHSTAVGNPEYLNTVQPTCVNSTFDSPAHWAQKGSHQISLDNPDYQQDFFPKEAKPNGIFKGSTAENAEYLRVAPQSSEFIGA

[18] = molecular target: Follistatin-related protein 3 (Homo sapiens) (UniProt O95633); experiment: FSTL3 binders on small-molecule microarrays, primary screen, biochemical, small-molecule microarray, 635 nm fluorescence (AID 1105); details: FSTL3 binding, higher = more signal;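 also: score merges emission near 667 nm and signal to noise per printed spot across three slides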
Chain of Follistatin-related protein 3 (Homo sapiens) (O95633 whole entry, looked up): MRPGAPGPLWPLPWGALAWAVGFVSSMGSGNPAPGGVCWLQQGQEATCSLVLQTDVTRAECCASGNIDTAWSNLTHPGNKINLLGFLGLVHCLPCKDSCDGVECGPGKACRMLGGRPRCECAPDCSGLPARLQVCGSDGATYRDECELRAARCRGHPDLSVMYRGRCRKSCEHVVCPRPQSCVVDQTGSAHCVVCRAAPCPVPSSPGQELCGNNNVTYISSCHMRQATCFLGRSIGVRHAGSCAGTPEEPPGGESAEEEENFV

[19] = molecular target: Dickkopf-related protein 1 (Homo sapiens) (UniProt O94907); experiment: DKK1 binders on small-molecule microarrays, primary screen, biochemical, small-molecule microarray, 635 nm fluorescence scan (AID 1106); details: DKK1 binding, higher = more signal;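 also: score merges emission near 667 nm with signal to noise over three replicate slides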
Chain of Dickkopf-related protein 1 (Homo sapiens) (O94907 whole entry, looked up): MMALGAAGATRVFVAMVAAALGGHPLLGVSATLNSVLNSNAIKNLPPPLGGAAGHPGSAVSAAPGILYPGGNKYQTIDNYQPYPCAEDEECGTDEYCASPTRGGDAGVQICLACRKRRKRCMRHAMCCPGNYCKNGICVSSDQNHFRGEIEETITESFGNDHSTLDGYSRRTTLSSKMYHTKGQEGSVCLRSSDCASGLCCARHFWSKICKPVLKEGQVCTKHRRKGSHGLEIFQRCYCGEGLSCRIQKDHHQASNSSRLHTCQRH

[20] = system: Inhibin beta A chain (activin A); experiment: INHBA (activin A) binders on microarrays, primary screen, biochemical, small-molecule microarray, 635 nm fluorescence scan (AID 1107); details: small-molecule microarray binding, higher = more signal;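 also: mouse activin A protein probed at 4.33 µg/mL on printed slides; score merges bound-protein fluorescence near 667 nm with spot signal-to-noise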

## C=C(CCCC)C(=O)CC[C@@H](OC(=O)c1cccnc1)c1ccc(OCCO)cc1
[1]
  composite z-score: 1.48
[2]
  z-score: -0.405 (inactive)
[3]
  z-score: -2.22 (inactive)
[4]
  z-score: -0.861 (inactive)
[5]
  composite z-score: 1.18
[6]
  z-score: -0.288 (inactive)
[7]
  composite z-score: -0.113
[8]
  composite z-score: 1.93
[9]
  composite z-score: 0.952
[10]
  composite z-score: -0.0828
[11]
  composite z-score: 1.25
[12]
  composite z-score: -0.191
[13]
  composite z-score: -0.266
[14]
  z-score: 2.51 (inactive)
[15]
  composite z-score: 1.67
[16]
  composite z-score: 0.704
[17]
  composite z-score: 0.298
[18]
  composite z-score: 1.39
[19]
  composite z-score: 0.714
[20]
  composite z-score: 0.982

## CC(=O)NCCCC[C@@H]1NC(=O)[C@H]2C[C@@H](C(=O)NCCCCCNC(=O)CS)[C@@H](c3cccc(OCCO)c3)N2C1=O
[1]
  composite z-score: 0.896
[2]
  z-score: 0.778 (inactive)
[3]
  z-score: 0.0625 (inactive)
[4]
  z-score: 0.0709 (inactive)
[5]
  composite z-score: 3.18
[6]
  z-score: -0.418 (inactive)
[7]
  composite z-score: -0.184
[8]
  composite z-score: 0.52
[9]
  composite z-score: 0.059
[10]
  composite z-score: -0.104
[11]
  composite z-score: 1.52
[12]
  composite z-score: -0.136
[13]
  composite z-score: 0.441
[14]
  z-score: -0.293 (inactive)
[15]
  composite z-score: 0.349
[16]
  composite z-score: 0.552
[17]
  composite z-score: 0.39
[18]
  composite z-score: 0.397
[19]
  composite z-score: 0.607
[20]
  composite z-score: 0.469

## O=C(O)[C@@H]1C[C@@H]2C(=O)N3CCC[C@H]3C(=O)N2[C@@H]1c1cccc(OCCO)c1
[1]
  composite z-score: 1.53
[2]
  z-score: -0.386 (inactive)
[3]
  z-score: -1.98 (inactive)
[4]
  z-score: -0.533 (inactive)
[5]
  composite z-score: 4.25
[6]
  z-score: 1.14 (inactive)
[7]
  composite z-score: 1.49
[8]
  composite z-score: 1.95
[9]
  composite z-score: 1.07
[10]
  composite z-score: 1.27
[11]
  composite z-score: 2.07
[12]
  composite z-score: 2.67
[13]
  composite z-score: 1.72
[14]
  z-score: 0.0627 (inactive)
[15]
  composite z-score: 1.36
[16]
  composite z-score: 1.44
[17]
  composite z-score: 1.41
[18]
  composite z-score: 1.54
[19]
  composite z-score: 1.9
[20]
  composite z-score: 1.98

## C=C[C@H](C)[C@H](OC(=O)Nc1ccc(OC)cc1)c1ccc(OCCO)cc1
[1]
  composite z-score: -0.173
[2]
  z-score: 0.164 (inactive)
[3]
  z-score: -2.2 (inactive)
[4]
  z-score: -1.43 (inactive)
[5]
  composite z-score: 0.038
[6]
  z-score: 2.01 (inactive)
[7]
  composite z-score: -0.129
[8]
  composite z-score: -1.14
[9]
  composite z-score: -0.36
[10]
  composite z-score: -0.216
[11]
  composite z-score: 0.515
[12]
  composite z-score: -0.115
[13]
  composite z-score: 0.931
[14]
  z-score: -0.921 (inactive)
[15]
  composite z-score: -1.12
[16]
  composite z-score: -0.78
[17]
  composite z-score: -2.13
[18]
  composite z-score: -0.844
[19]
  composite z-score: -1.28
[20]
  composite z-score: -0.801

## COCCOC(=O)N1C(=O)[C@@]2(c3cc(C#CCNC(N)=O)ccc31)[C@H](c1ccc(OCCO)cc1)N1[C@H](c3ccccc3)[C@H](c3ccccc3)OC(=O)[C@H]1[C@@H]2C(N)=O
[1]
  composite z-score: 0.981
[2]
  z-score: 2.18 (inactive)
[3]
  z-score: 1.16 (inactive)
[4]
  z-score: 2.29 (inactive)
[5]
  composite z-score: 1.92
[6]
  z-score: 1.11 (inactive)
[7]
  composite z-score: 0.221
[8]
  composite z-score: 0.228
[9]
  composite z-score: 0.542
[10]
  composite z-score: 0.387
[11]
  composite z-score: 0.826
[12]
  composite z-score: 0.695
[13]
  composite z-score: 0.435
[14]
  z-score: 0.928 (inactive)
[15]
  composite z-score: 0.748
[16]
  composite z-score: -0.0886
[17]
  composite z-score: 1.14
[18]
  composite z-score: 0.455
[19]
  composite z-score: 0.204
[20]
  composite z-score: 1.07
